Laboratory results taken from ChEMBL document CHEMBL3988442, “University of Dundee, Small-Polar-MMV Screening Library” (2021).
About 950 (1.4%) of roughly 69,000 compounds showed an effect of 50% or more. Only a selection was taken, and strong results are over-represented in it overall.

These compounds were tested on Mycobacterium tuberculosis (assay: Cornell M. t heat shock assay; further: in the data most compounds retested in dose-response had high values).
Assay type: functional, organism-based
Parameters: dose or concentration left out as unconfirmed

Row | SMILES | Percent Effect [%]
1 | CCC[C@]12CN3C[C@](C)(CN(C1)C3c1[nH]c(=O)[nH]c(=O)c1C)C2=O (some centres not stated) | -3.215
2 | CCOCC1CN(Cc2cnn(C)c2)Cc2c1cnn2CC.O=C(O)C(F)(F)F (configuration not stated) | -24.32
3 | Cc1nc(C2(O)CCCNCC2)sc1CCOc1ccc(F)c(F)c1.Cl (configuration not stated) | -9.071
4 | CC1(C)CC(N2Cc3nc(N4CCCC4)ncc3C2=O)CC(C)(C)N1 | 8.213
5 | CSc1ccc(C(=O)N2CC(=O)N(CC(C)(C)C)CC(O)C2)cc1 (configuration not stated) | 67.49
6 | CCNC(=O)c1cn(C(C)(C)C)c2ncccc12 | 35.45
7 | N#Cc1cccc(CN2CCn3cc(Cn4cccn4)nc3C2)c1.O=C(O)C(F)(F)F.O=C(O)C(F)(F)F | -31.57
8 | COCCN(C/C=C/c1ccccc1)Cc1nccs1 | 1.581
9 | O=C1NCCCCC1NC(=O)N1CCCc2cc(F)ccc21 (configuration not stated) | -1.562
10 | Cc1nc(CN2CCO[C@@H]3CN(Cc4cccs4)C[C@@H]3C2)cs1.O=C(O)C(F)(F)F.O=C(O)C(F)(F)F | -15.47
11 | CC(=O)N1CCCC1c1cccc(Cc2ccccc2F)n1 (configuration not stated) | -21.24
12 | Cc1cc(Cc2cccc(C(F)(F)F)c2)cc(C2CCCNC2)n1 (configuration not stated) | 52.39
13 | COCC(=O)NC[C@H]1CC[C@H](c2ccnc3ncnn32)CC1 | 20.19
14 | c1cncc(COc2ccccc2CNC2CCc3ncnn3C2)c1 (configuration not stated) | 103.3
15 | O=C(C1CCC1)N1C[C@@H]2CN(Cc3ccncc3)C(=O)[C@@H]2C1.O=C(O)C(F)(F)F | 6.384
16 | COCC(=O)NCc1cc(=O)n2c(n1)CN(CC1CC1)CCC2.O=C(O)C(F)(F)F | 0.2802
17 | COc1ccc(NC(=O)N2CCCC2c2ccco2)c(OC)c1 (configuration not stated) | 74.57
18 | COCC(=O)NC1CC2(CCN(CC3CC3)CC2)Oc2ccccc21.O=C(O)C(F)(F)F (configuration not stated) | -26.45
19 | CCCOC1CCCN(c2ccnc(C(=O)NCc3ccco3)c2)C1 (configuration not stated) | 56.57
20 | COCCn1cnnc1CNc1cc(C)nc2c(C)c(C)nn12 | 44.3
21 | CN(C)CCN1CC[C@@H]2O[C@@H](COCC(=O)N3CCCC3)CC[C@@H]21.O=C(O)C(F)(F)F.O=C(O)C(F)(F)F | -33.31
22 | CC(C)Oc1ccc(C(=O)Cn2cnnc2[S+](C)[O-])cc1 (configuration not stated) | 17.53
23 | CCO[C@H]1COC[C@@H]1NC(=O)c1c[nH]nc1C1CCCCC1 | -8.48

Row | SMILES | Percent Effect [%]
24 | O=C(c1ccccc1)N1CC[C@H]2C[C@H](c3nnc(C4CC4)o3)O[C@@H]2C1 | 57.91
25 | O=C(O)C(F)(F)F.O=C(O)C(F)(F)F.O=C(O)C(F)(F)F.c1ccc(CN2CC[C@@H]3O[C@H](COCc4ccncc4)CC[C@@H]32)nc1 | 5.621
26 | Cc1n[nH]cc1CNC(C(=O)N1CCCCC1)c1ccccc1 (configuration not stated) | -8.652
27 | CN(C)S(=O)(=O)N1CC[C@]2(C[C@@H](Oc3ncccc3F)CO2)C1.O=C(O)C(F)(F)F | 7.547
28 | CN1CCc2nc(C3CCN(C(=O)CCC4CCCC4)CC3)ncc2C1 | 104.5
29 | Cl.O=C(Nc1nc2c(s1)CNCC2)C1CC1 | 12.02
30 | CCC(=O)Nc1ccc2c(c1)C1(CCOCC1)CN2CCF.O=C(O)C(F)(F)F | 28.61
31 | COc1cccc(C(=O)NC(c2ccccn2)[C@H]2CC[C@H](CN)CC2)c1 (some centres not stated) | 14.74
32 | Cc1ccc(CN(CCCn2ccnc2)Cc2cc(F)ccc2F)s1.O=C(O)CC(O)(CC(=O)O)C(=O)O | 105.9
33 | O=C(Cc1c[nH]c2ccccc12)N1CCN(C(=O)c2ccoc2)CC1 | 3.224
34 | CS(=O)(=O)N1CCCC1c1cccc(Nc2nccs2)n1 (configuration not stated) | 92.85
35 | COCCn1cc2c(n1)C(CNC(=O)c1cc(C)[nH]c1C)OCC2 (configuration not stated) | 38.13
36 | CC(C)(CO)CNC(=O)c1cc(-c2cc[nH]n2)n2ccccc12.O=C(O)C(F)(F)F | 10.76
37 | Cc1cc(C(=O)N2CCO[C@H]3[C@H](OCCN(C)C)CC[C@@H]32)c(C)[nH]1.O=C(O)C(F)(F)F | -25.69
38 | O=S(=O)(CCN1CCCC1Cn1cccn1)c1ccccc1 (configuration not stated) | 15.63
39 | CC(C)c1nc(CN2CCC(CO)CC2)cs1 | 17.89
40 | Fc1ccc(CN2CCC(F)(F)C3(CCN(c4cnccn4)C3)C2)cc1.O=C(O)C(F)(F)F.O=C(O)C(F)(F)F (configuration not stated) | 3.728
41 | N#CC1CCCN(c2nc(-c3ccccc3)nc3c2CCNCC3)C1 (configuration not stated) | -9.181
42 | Cc1ccc(CN2CCC[C@@H]3CN(C(=O)c4ccco4)C[C@@H]32)s1.O=C(O)C(F)(F)F | -26.86
43 | COCCNS(=O)(=O)c1ccc2c(c1)CCN(C(=O)c1cncn1C)C2 | 91.56
44 | CCc1ccc(CN2CCCCC2c2n[nH]cc2-c2cc(C)no2)cc1.Cl (configuration not stated) | 16.34
45 | Cc1ccc(N2N=C(C(=O)O)S(=O)(=O)c3cccnc32)cc1 | -6.267
46 | CN(Cc1cccc(C(=O)Nc2ccnn2C)c1)CC1(C)COC1 | -8.064

Row | SMILES | Percent Effect [%]
47 | COCCNC(=O)Cn1c(-c2ccc(Cl)cc2)nc(C)c(CCO)c1=O | 50.09
48 | c1cnn(CC2CN(Cc3nc(-c4ccsc4)no3)CCO2)c1 (configuration not stated) | -8.346
49 | O=C(Nc1ccc(Cl)cn1)c1nn(C2CCS(=O)(=O)C2)c2c1CCCC2 (configuration not stated) | 11.75
50 | COc1ccc(CN2CCC3(CC2)CC(CC(=O)NC(C)C)CO3)cc1.O=C(O)C(F)(F)F (configuration not stated) | 0.5964
51 | CN1CCc2nc(C3CCCCN3Cc3ccccc3Cl)ncc2C1 (configuration not stated) | -4.117
52 | Cc1cccc(CN2CCc3ncnc(C4CC4)c3CC2)n1.O=C(O)C(F)(F)F | -23.65
53 | CN1CCN(C(=O)c2ccc3c(c2)nc(N2CCOCC2)n3C)CC1=O | 2.08
54 | CCn1nc(C)c(NC(=O)c2cc(NC(=O)C3CC3)n(C)n2)c1C | -24.03
55 | Cc1c(NCc2ccc(C#N)cc2)cccc1S(=O)(=O)NC1CC1 | 50.41
56 | Cc1cs/c(=N\C(=O)c2c3c(nc4onc(C)c24)CCC3)[nH]1 | -0.1888
57 | CN(Cc1cccnc1)C1CC2(CCN(Cc3cccnc3)CC2)C1.O=C(O)C(F)(F)F.O=C(O)C(F)(F)F.O=C(O)C(F)(F)F | -1.954
58 | CN(Cc1nc(N)nc(N(C)C)n1)Cc1cccc2ccccc12 | -5.133
59 | Cc1ccc(CN(C(=O)NCCNC(=O)c2cccnc2)C(C)C)o1 | -12.97
60 | CC(C)CN1CCC2(C=C(C(=O)NC3CC3)c3ccccc32)CC1.O=C(O)C(F)(F)F | -0.1524
61 | FC(F)Oc1ccccc1CN1CCCC(c2nccn2CC2CC2)C1 (configuration not stated) | 23.85
62 | COc1cc(C#N)ccc1OC12CCCN(CC1)C2 (configuration not stated) | -7.079
63 | CCOCC(=O)N1CCC2(CC1)CC(c1ccccc1)CO2 (configuration not stated) | 16.4
64 | Cn1ccnc1CN1CCC2(CC1)COCCN(S(C)(=O)=O)C2.O=C(O)C(F)(F)F | 17.11
65 | Cc1noc(C)c1CN1CCc2ncnc(-c3cccnc3)c2CC1.O=C(O)C(F)(F)F.O=C(O)C(F)(F)F | 12.88
66 | Cn1cc(C(=O)N2CC[C@@H]3[C@@H]2CCN3Cc2cccnc2)cn1.O=C(O)C(F)(F)F.O=C(O)C(F)(F)F | -1.797
67 | CNC(=O)[C@H]1C[C@@H]2CN(Cc3ccc(OC)cc3)C[C@H]1O2.O=C(O)C(F)(F)F | 15.08
68 | CCC(C)N1CCC2(CC1)CN(c1cncnc1)C(=O)CO2.O=C(O)C(F)(F)F (configuration not stated) | -21.63
69 | COCC(=O)NC1CC2(CCN(CCN(C)C)CC2)c2ccccc21 (configuration not stated) | 10.28

Row | SMILES | Percent Effect [%]
70 | COc1ccc(OC)c(CN(Cc2ccco2)Cc2[nH]cnc2C)c1.O=C(O)CC(O)(CC(=O)O)C(=O)O | -22.22
71 | CS(=O)(=O)N[C@H]1CCO[C@]2(CCN(C(=O)c3ccccn3)C2)C1.O=C(O)C(F)(F)F | 72.36
72 | Cc1nc(C2(O)CCCNCC2)sc1CCOc1ccc(F)cc1.Cl (configuration not stated) | -29.66
73 | Cc1cccnc1N1CC2(CCN(Cc3cnn(C)c3)C2)C1.O=C(O)C(F)(F)F.O=C(O)C(F)(F)F | -17.77
74 | O=C(CN1CCOC(Cn2cccn2)C1)NCc1cccs1 (configuration not stated) | -0.5047
75 | O=C(O)C(F)(F)F.O=C(c1cscn1)N1CC[C@@H]2[C@@H]1CCN2C1CCOC1 (some centres not stated) | 5.753
76 | CN(C)C(=O)[C@@]12CCO[C@@H]1CCN(Cc1ccc3c(c1)OCO3)C2.O=C(O)C(F)(F)F | 4.753
77 | CCn1ccnc1CNCC1CCCN1c1cccnn1 (configuration not stated) | 2.735
78 | NC1(c2nc(-c3cccs3)cc(=O)[nH]2)CCCC1 | -25.86
79 | CN(C)[C@@H]1CCN(C(=O)Cc2cccs2)[C@H]1Cc1ccncc1.O=C(O)C(F)(F)F.O=C(O)C(F)(F)F | -5.714
80 | CN(C)C(=O)CC1CC2(CCN(CC3CC3)CC2)Oc2ccccc21.O=C(O)C(F)(F)F (configuration not stated) | 11.01
81 | Cl.FC(F)(F)c1nc(C2CCNCC2)no1 | -8.269
82 | CC(=O)N1CCN(Cc2nccs2)CC2(CC(=O)N(C)C2)C1.O=C(O)C(F)(F)F (configuration not stated) | -21.46
83 | CN(C)CC1CSCCCN1C(=O)c1ccsc1 (configuration not stated) | -29.65
84 | CN(Cc1nc2ccccc2n1C)CC1CCCN1c1cccnn1 (configuration not stated) | 101.2
85 | Cc1cc(C[C@@H]2COC[C@H]2NCc2ccc(C(C)C)cc2)on1.O=C(O)CC(O)(CC(=O)O)C(=O)O | 9.353
86 | CCNc1ncc(C(=O)N2CCOC(CCCC(C)C)C2)cn1 (configuration not stated) | 101.8
87 | Cc1cc2nc(C(C)C)cc(NC(C)c3nncn3C)n2n1 (configuration not stated) | 6.767
88 | CCc1ccc(CN2CCN(c3ncc(Cl)cn3)CC2)nc1 | 68.7
89 | CC(=O)Nc1nc(CN2CCCC2Cn2cncn2)cs1 (configuration not stated) | -13
90 | Cc1noc(C)c1CS(=O)(=O)Cc1nc(C2CC2)no1 | 6.324
91 | COc1ccc(CNC(Cc2ccsc2)c2ccc(C)cn2)c(OC)c1 (configuration not stated) | 104.3
92 | O=C(O)C(F)(F)F.O=C(O)C(F)(F)F.O=C(O)CN1CCC(F)(F)C2(CCN(c3ccccc3)C2)C1 (configuration not stated) | 100.8
